Assay outcomes from PubChem.
NALP1 yeast inh – NALP1 inflammasome inhibitors in reconstituted yeast, colorimetric, S. cerevisiae, triplicate retest; S. cerevisiae NALP1/ASC/caspase-1 growth, X-gal OD620, 72 h; inhibition, % at 10 µM; hit rate 0.61% among 280,000; AID 2071, 2009; in the data active = inhibition mostly above about 24%, no sharp cut-off; inactive = mostly below about 32%
A1 inh – caspase 3/7 activation in MEF A1-2A-BIM cells, primary screen, A1 inhibitor project, cell-based, luminescence, HTS | Caspase-Glo 3/7 luminescence, 3 h; percent of clofoctol response, vehicle zero | hit rate 0.066% among 330,000 | caspase activation, % (concentration not given with the values);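 active = over half of replicate activation scores above 10%, or exactly half above 10 with the replicate mean above 10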
CHT inh – inhibitors of human choline transporter CHT; B-score at 10 µM; hit rate 0.86% among 310,000; High affinity choline transporter 1 (Homo sapiens), Q9GZV3; CHT-expressing cells, membrane potential dye, choline response; hits give low values;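 active = B-score over 3 SD under the library average, and starting fluorescence ratio not unusually high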;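 note: choline stimulus applied at its EC90 after an EC20 pre-addition; B-score computed on integrated fluorescence ratio after choline addition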
Target sequence (Q9GZV3 whole entry, looked up): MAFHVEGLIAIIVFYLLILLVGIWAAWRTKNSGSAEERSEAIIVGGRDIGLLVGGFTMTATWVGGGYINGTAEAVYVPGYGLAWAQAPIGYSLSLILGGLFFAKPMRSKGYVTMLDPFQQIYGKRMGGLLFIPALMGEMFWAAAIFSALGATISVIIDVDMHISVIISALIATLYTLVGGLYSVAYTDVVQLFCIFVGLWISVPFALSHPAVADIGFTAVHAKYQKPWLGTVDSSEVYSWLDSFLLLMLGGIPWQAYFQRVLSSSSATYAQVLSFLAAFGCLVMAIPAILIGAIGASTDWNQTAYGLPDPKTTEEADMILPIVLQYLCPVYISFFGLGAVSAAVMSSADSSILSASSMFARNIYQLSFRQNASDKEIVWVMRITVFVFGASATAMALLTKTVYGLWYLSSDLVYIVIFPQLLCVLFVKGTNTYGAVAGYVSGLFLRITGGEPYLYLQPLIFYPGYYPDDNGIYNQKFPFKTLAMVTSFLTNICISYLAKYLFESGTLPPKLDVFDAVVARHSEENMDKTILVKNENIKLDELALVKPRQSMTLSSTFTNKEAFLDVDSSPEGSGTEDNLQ
Mot1-301 SUMO – yeast Mot1-301 growth rescue at high temperature, primary screen, SUMOylation pathway inhibitor project, S. cerevisiae, ATP luminescence, 38.5C. S. cerevisiae Mot1-301 growth rescue; percent above DMSO median, 100 means doubled. growth rescue, % at 18.8 µM. hit rate 1% among 320,000. AID 2716, 2010;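 active = every valid replicate shows activation above 250% relative to neutral control wells; inactive = the rest, any valid replicate at or below 250%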;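 note: OY570 slx delta 5 strain wells were the positive control but not used for scaling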
CHT PAM – CHT positive allosteric modulators, primary screen, cell-based, membrane potential dye, choline EC20. B-score at 10 µM. AID 488977, 2010. High affinity choline transporter 1 (Homo sapiens), Q9GZV3. CHT-expressing cells; hits give high values; LV-AA mutant CHT in HEK293 cells. hit rate 0.49% among 310,000;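 active = initial fluorescence not abnormally high and integrated response B-score, plate-corrected, over 3 SD above library mean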
NALP3 yeast inh – NALP3 inflammasome inhibitors in reconstituted yeast, primary screen, luminescence, uHTS | Yeast reconstituted NLRP3/ASC/caspase-1, beta-gal luminescence, 24 h | inhibition, % at 10 µM | hit rate 0.39% among 330,000;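 active = inhibition of 50% or more; inactive = inhibition below 50%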;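 note: plate controls were induced DMSO wells for no effect and uninduced yeast grown without galactose for full effect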
Yeast Mot1 SUMO – growth restoration of Mot1-301 yeast on galactose, dose response, SUMO pathway inhibitor project, whole organism, S. cerevisiae, ATP luminescence, cherry-picked samples | shares compounds with Mot1-301 SUMO | S. cerevisiae Mot1-301 galactose growth, 24 h; -100 = growth of slx-deleted rescue strain | growth activity, percent, % at 42 µM | 2,300 tested, under 10 active | AID 493004, 2010;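 active = Signal drops as the depositor expects, and the fitted half-maximal dose is no more than ten times the top valid tested dose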;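 note: more negative values mean stronger growth rescue toward the control strain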
An asterisk follows results filed as active; i = inactive; . = no result given; + = active, no number. Rows were chosen to be rich in hits. Some 3% of all compounds tested hit in one or more screens of this group.

SMILES	NALP1 yeast inh	A1 inh	CHT inh	Mot1-301 SUMO	CHT PAM	NALP3 yeast inh	Yeast Mot1 SUMO
CCN1CCCC1CN(Cc1cc2ccc(C)cc2[nH]c1=O)C(=S)Nc1ccc(OC)cc1OC (centres undefined)	24	1	i	562*	i	12	0
O=C(CN1CCN(c2nc(-c3ccccc3)cs2)CC1)NNC(=O)c1ccc(Br)cc1	30	-1	i	656*	i	18	2
O=C(CSc1nc2cc(Cl)ccc2o1)Nc1ccc(N2CCOCC2)cc1	11	.	i	.	i	2	.
COc1cc(/C=N/n2cnnc2)ccc1OCc1ccccc1	-3	-1	i	540*	i	0	1
COC(=O)c1ccccc1S(=O)(=O)N1CCC(C(=O)OCc2cccc(OC)c2OC)CC1	.	0	i	-23	i	8	.
C=CCn1c(SCC(=O)N(C)CC(=O)Nc2ccc(C)cc2)nnc1-c1ccncc1	.	1	.	0	.	19	.
Cc1ccc(CNC(=O)c2ccc(N3CCC4(CC3)CC(c3ccccc3)=NO4)c(NC(=O)c3cccc(C)c3)c2)cc1	.	0	i	947*	i	6	0
O=C(O)CC(NC(=O)c1ccc2c(c1)OCO2)c1cccc([N+](=O)[O-])c1 (centres undefined)	-4	1	i	+	i	21	0
COc1ccc(C(=O)OC(C)CN2CCOCC2)cc1 (centres undefined)	8	-1	i	-12	i	21	.
CCN1C(=O)[C@H]2[C@@H](c3ccc(-c4ccc(F)cc4)c(OC)c3)N[C@@](Cc3ccccc3)(C(=O)OC)[C@H]2C1=O	.	1	.	-7	.	21	.
CCOC(=O)C1CCN(C(=O)Cc2c(F)cccc2Cl)CC1	14	0	i	-9	i	18	.
O=C(Nc1ccc2c(c1)OCO2)O[C@@H]1C[C@H]2CCCC(=O)N3CC[C@@H](C1)[C@@H]23	-2	1	i	2	i	5	.
CCOC(=O)c1sc2nc(N3CCCC3)c3c(c2c1N)CC(C)(C)OC3	4	0	i	4	i	6	.
CC(C)(C)OC(=O)C[C@@H]1C/C=C\C[C@@H](CC(=O)N(CCO)Cc2ccccc2)C(=O)N2CCC[C@@H]2COC1=O	.	0	.	-2	.	31	.
O=C1OCc2cc(NS(=O)(=O)c3cccs3)ccc21	-2	0	i	411*	i	9	0
Cc1cccc(/C=N/n2c(C)nc3ccccc3c2=O)c1	10	1	i	5	i	17	.
O=C(c1ccco1)N1CCN(C2CC(=O)N(c3ccc(F)c(Cl)c3)C2=O)CC1 (centres undefined)	1	0	i	551*	i	-1	-1
COc1cccc(OC)c1C(=O)N1CCN(Cc2ccccc2C)CC1	9	0	i	359*	i	22	1
Cc1ccc(S(=O)(=O)NCc2ccc(C(=O)N3CCN(c4ccccn4)CC3)cc2)cc1	-6	-1	i	662*	i	13	1
COc1ccc(CCNC(=O)c2ccc3nc(N4CCCCC4)sc3c2)cc1OC	6	1	i	-4	i	16	.
O=C(CC(c1ccccc1)c1ccccc1)NCCOCc1ccccc1	6	1	i	403*	i	13	0
CC(C)N=C(NS(=O)(=O)NC(=O)c1ccccc1)c1ccccc1	-9	0	i	456*	i	1	0
CN(Cc1cnn(Cc2ccccc2)c1)C(=O)CN=C1NS(=O)(=O)c2ccccc21	.	0	.	-2	.	-2	.
O=C(O)c1ccccc1OCC1CCCO1 (centres undefined)	30	0	i	1	i	8	.
O=C(CSc1nc(O)cc(=O)n1-c1ccc(Cl)c(Cl)c1)Nc1ccc(Cl)cc1Cl	0	0	i	3	i	15	.
SMILES	NALP1 yeast inh	A1 inh	CHT inh	Mot1-301 SUMO	CHT PAM	NALP3 yeast inh	Yeast Mot1 SUMO
Cc1ccc(CNC(=O)CCn2cc(-c3ccc(C)cc3)nc2CCN)cc1	.	1	i	+	i	17	0
COc1cc(C(=O)N2C(=O)CCC2=O)cc(OC)c1OC	3	1	i	-5	i	20	.
NC(=O)CN(Cc1ccccc1)S(=O)(=O)c1ccc2c(c1)OCCO2	24	1	i	20	i	12	.
CCC/C(O)=C1\C(=O)CCCC1=NCCc1c(C)[nH]c2ccc(C)cc12	.	0	i	-5	i	-20	.
COCC(=O)N1CCC(Oc2ccc(C(=O)N(C)CCCC3CCCC3)cc2)CC1	9	1	i	-11	i	5	.
O=C(O)C1CCCCC1C(=O)Nc1ccc(S(=O)(=O)N2CCCC2)cc1 (centres undefined)	7	0	i	447*	i	9	0
COc1ccc(/C=C(\C#N)C(=O)c2cccn2C)cc1	6	0	i	396*	i	17	0
COc1ccccc1N(CC(O)CN1CCCC1)S(=O)(=O)c1ccccc1 (centres undefined)	2	1	i	-2	i	21	.
COc1ccccc1NC(=O)Nc1nnc(-c2ccco2)s1	9	1	i	11	i	11	.
O=C1N=C(N2CCOCC2)S/C1=C\c1cccnc1	-13	0	i	753*	i	-10	1
COc1cc(C(=O)NCCC2=CCCCC2)cc(OC)c1OC	-4	.	i	807*	i	11	0
O=C1CC(c2c[nH]c3ccccc23)C(=O)N1c1ccccc1 (centres undefined)	0	0	i	709*	i	7	0
CCCCn1c(N)c(N(CC(C)C)C(=O)c2cc(-c3ccc(F)cc3)nc3ccccc23)c(=O)[nH]c1=O	.	0	i	491*	i	17	0
Cc1cccc(N2CN=c3s/c(=C\c4ccccn4)c(=O)n3C2)c1	-2	-1	i	441*	i	9	0
CS(=O)(=O)N1CCCC(C(=O)Nc2ccc(F)cc2F)C1 (centres undefined)	-14	0	i	+	i	9	1
COc1ccc([C@@H]2CC=C(C(=O)O)[C@H](c3ccc(Cl)cc3)N2S(=O)(=O)c2ccc(C)cc2)cc1OC	.	0	i	2	i	1	.
CC(C)(C)C1N=C(c2ccc3ccccc3c2)OC1=O (centres undefined)	.	0	.	3	.	6	.
N#Cc1ccc(/C=C/C(=O)c2ccco2)cc1	27	0	i	718*	i	28	-1
O=C(NCc1ccccc1)c1cc(-c2cccs2)on1	28	0	i	-1	i	37	.
